Data reported in PubChem BioAssay (Tox21).
Records with an inconclusive call do not appear. Active and inactive are the calls of the source. Unless noted, calls follow the shape of the dose curve; as a rule, active = well fitted curve in the direction sought with a large enough effect in the repeat runs; inconclusive = weak or mixed curves; inactive = no such curve, though single readings can be large; an effect the other way counts as inactive or inconclusive.

What was measured:
[1] = molecular target: Retinoic acid receptor RXR-alpha (Homo sapiens) (UniProt P19793); test: qHTS assay to identify small molecule agonists of the RXR signaling pathway (AID 1159527; calls by dose curve; also: nearly all actives have a fitted effect of over 35% in size)
Sequence of Retinoic acid receptor RXR-alpha (Homo sapiens) (P19793 whole entry, looked up): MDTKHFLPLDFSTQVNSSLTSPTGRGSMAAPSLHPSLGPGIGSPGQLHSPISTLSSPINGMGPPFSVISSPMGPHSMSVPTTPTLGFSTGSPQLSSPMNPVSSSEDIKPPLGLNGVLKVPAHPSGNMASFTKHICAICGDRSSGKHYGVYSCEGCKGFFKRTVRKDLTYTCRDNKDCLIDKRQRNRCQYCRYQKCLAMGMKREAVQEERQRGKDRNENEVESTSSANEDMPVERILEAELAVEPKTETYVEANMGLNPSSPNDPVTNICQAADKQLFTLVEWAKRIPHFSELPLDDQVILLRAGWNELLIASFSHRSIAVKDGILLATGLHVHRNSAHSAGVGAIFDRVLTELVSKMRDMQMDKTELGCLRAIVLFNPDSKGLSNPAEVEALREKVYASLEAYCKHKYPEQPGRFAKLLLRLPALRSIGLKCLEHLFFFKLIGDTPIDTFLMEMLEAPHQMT
Method in brief: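 Read-out: beta-lactamase FRET ratio (405 nm excitation, 460 and 530 nm emission) after 2 hr substrate loading at room temperature. Cells were RXR-alpha-UAS-bla HEK 293T treated with compounds for 16 hr in 2% charcoal-stripped FBS medium.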

[2] = qHTS assay to identify small molecule agonists of the RXR signaling pathway - cell viability counter screen (AID 1159529); also: series mostly up to about 77 µM; nearly all actives have a fitted effect of over 50% in size
Method in brief: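 HEK 293T RXRa-bla cells, 2% CS-FBS; 5 h settle; cpd 16 h 37 C, 5% CO2; CellTiter-Glo 30 min RT, luminescence. Tetraoctyl ammonium bromide as positive control.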

[3] = qHTS assay to identify small molecule antagonists of the retinoic acid receptor (RAR) signaling pathway (AID 1159552; also: nearly all actives have a fitted effect of over 50% in size)
Method in brief: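 Cells of the C3RL4 line were seeded, incubated overnight, then dosed with compounds in DMSO followed immediately by retinol (1 uM final). Six hours later luciferase detection reagent went in; signal was measured after 30 min at RT.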

[4] = qHTS assay to identify small molecule agonists of the retinoic acid receptor (RAR) signaling pathway (AID 1159553)
Method in brief: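 Activation of retinol signaling was monitored via a RARE luciferase reporter in C3RL4 cells. After 6 hr compound treatment at 37 C, detection reagent was added for 30 min at room temperature before luminescence reading.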

[5] = qHTS assay to identify small molecule antagonists of the estrogen related receptor (ERR) signaling pathway from Tox21 library - cell viability counter screen (AID 1224834); also: nearly all actives have a fitted effect of over 30% in size
Method in brief: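 CellTiter-Fluor fluorescence measured; ERR cells; 17.5 h compound incubation at 37 C; 30 min reagent step.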

[6] = molecular target: Luciferin 4-monooxygenase (Photinus pyralis) (UniProt P08659); test: qHTS assay to identify small molecule inhibitors of firefly luciferase (AID 1224835); also: nearly all actives have a fitted effect of over 25% in size; also: potency is read from the fitted curve at half-maximal effect; as to activity change, negative = inhibition: series mostly up to about 120 µM
Sequence of Luciferin 4-monooxygenase (Photinus pyralis) (P08659 whole entry, looked up): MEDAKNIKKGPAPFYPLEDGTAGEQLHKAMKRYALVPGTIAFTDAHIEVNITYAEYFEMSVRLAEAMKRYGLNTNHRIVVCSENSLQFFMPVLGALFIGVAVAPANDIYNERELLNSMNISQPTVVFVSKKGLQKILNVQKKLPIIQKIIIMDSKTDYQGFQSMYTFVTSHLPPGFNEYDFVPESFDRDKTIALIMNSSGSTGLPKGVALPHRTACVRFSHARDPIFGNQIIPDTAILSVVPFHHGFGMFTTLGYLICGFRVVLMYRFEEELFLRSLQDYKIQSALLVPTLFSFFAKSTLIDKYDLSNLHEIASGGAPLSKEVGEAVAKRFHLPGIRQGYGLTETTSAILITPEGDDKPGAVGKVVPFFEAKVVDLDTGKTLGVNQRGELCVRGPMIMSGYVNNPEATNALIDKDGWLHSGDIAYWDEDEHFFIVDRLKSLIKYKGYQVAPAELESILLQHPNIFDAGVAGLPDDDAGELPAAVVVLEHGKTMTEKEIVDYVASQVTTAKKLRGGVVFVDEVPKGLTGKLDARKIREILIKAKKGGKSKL
Method in brief: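 Quantitative HTS format; KM concentrations of both substrates. Purified P. pyralis FLuc activity quantified from luminescence images.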

[7] = qHTS assay to identify small molecule agonists of the constitutive androstane receptor (CAR) signaling pathway - cell viability counter screen (AID 1224836); also: series mostly up to about 92 µM; nearly all actives have a fitted effect of over 45% in size
Method in brief: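 HepG2-CYP2B6-hCAR, 2500 cells/well, 4 h pre-incubation; cpd 15 conc + PK11195 0.75 uM final; 23 h, 37 C/5% CO2; CellTiter-Fluor, fluorescence.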

[8] = qHTS assay to identify small molecule antagonists of the constitutive androstane receptor (CAR) signaling pathway - cell viability counter screen (AID 1224837); also: series mostly up to about 92 µM; nearly all actives have a fitted effect of over 45% in size
Method in brief: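 Using CellTiter-Fluor, viability is scored in HepG2 cells stably carrying hCAR and a 2.2kb CYP2B6 reporter after 23 hr compound exposure across 15 concentrations, with CITCO present at 50 nM.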

[9] = molecular target: Nuclear receptor subfamily 1 group I member 3 (Homo sapiens) (UniProt Q14994); test: qHTS assay to identify small molecule antagonists of the constitutive androstane receptor (CAR) signaling pathway (AID 1224838);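 also: HepG2 cells stably expressing hCAR with CYP2B6 luciferase reporter stimulated by CITCO; nearly all actives have a fitted effect of over 40% in size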
Sequence of Nuclear receptor subfamily 1 group I member 3 (Homo sapiens) (Q14994 whole entry, looked up): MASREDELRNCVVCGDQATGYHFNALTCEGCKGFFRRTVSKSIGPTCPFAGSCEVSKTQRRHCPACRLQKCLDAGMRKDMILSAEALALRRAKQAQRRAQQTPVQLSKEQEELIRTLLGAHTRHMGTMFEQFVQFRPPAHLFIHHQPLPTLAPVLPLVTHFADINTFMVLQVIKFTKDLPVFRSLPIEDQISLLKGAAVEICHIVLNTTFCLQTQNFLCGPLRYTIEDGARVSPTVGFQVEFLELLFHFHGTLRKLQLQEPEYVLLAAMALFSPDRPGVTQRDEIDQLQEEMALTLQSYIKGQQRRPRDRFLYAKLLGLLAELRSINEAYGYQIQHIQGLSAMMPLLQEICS
Method in brief: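 Reporter luminescence was quantified after 24 h exposure of hCAR/CYP2B6-2.2kb double-stable HepG2 cells to compounds at 15 concentrations in the presence of 50 nM CITCO final.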

[10] = molecular target: Nuclear receptor subfamily 1 group I member 3 (Homo sapiens) (UniProt Q14994); test: qHTS assay to identify small molecule agonists of the constitutive androstane receptor (CAR) signaling pathway (AID 1224839);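 also: HepG2 cells stably carrying human CAR and a CYP2B6 luciferase reporter; series mostly up to about 92 µM; nearly all actives have a fitted effect of over 15% in size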
Method in brief: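 HepG2-CYP2B6-hCAR cells, 2500/well, 4 h pre-incubation; compounds 15 conc.; PK11195 0.75 uM final; 24 h, 37 C/5% CO2; ONE-Glo luciferase read.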

[11] = qHTS assay to identify small molecule antagonists of the estrogen related receptor signaling pathway with the pleiotropic PPARgamma coactivator (PGC) from Tox21 10K library - cell viability counter screen (AID 1224840; active = well fitted cell-killing curve with a large enough effect in the repeat runs, not every such curve was filed as active; also: nearly all actives have a fitted effect of over 40% in size)
Method in brief: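 Here the PGC/ERR cells serve as a cytotoxicity control: they are exposed to compounds for 17.5 hours at 37 C, and live-cell signal is quantified using CellTiter-Fluor fluorescence.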

[12] = molecular target: Thyrotropin receptor (Homo sapiens) (UniProt P16473); test: qHTS assay to identify small molecule agonists of the thyroid stimulating hormone receptor (TSHR) signaling pathway (AID 1224843; calls by dose curve; also: nearly all actives have a fitted effect of over 45% in size)
Sequence of Thyrotropin receptor (Homo sapiens) (P16473 whole entry, looked up): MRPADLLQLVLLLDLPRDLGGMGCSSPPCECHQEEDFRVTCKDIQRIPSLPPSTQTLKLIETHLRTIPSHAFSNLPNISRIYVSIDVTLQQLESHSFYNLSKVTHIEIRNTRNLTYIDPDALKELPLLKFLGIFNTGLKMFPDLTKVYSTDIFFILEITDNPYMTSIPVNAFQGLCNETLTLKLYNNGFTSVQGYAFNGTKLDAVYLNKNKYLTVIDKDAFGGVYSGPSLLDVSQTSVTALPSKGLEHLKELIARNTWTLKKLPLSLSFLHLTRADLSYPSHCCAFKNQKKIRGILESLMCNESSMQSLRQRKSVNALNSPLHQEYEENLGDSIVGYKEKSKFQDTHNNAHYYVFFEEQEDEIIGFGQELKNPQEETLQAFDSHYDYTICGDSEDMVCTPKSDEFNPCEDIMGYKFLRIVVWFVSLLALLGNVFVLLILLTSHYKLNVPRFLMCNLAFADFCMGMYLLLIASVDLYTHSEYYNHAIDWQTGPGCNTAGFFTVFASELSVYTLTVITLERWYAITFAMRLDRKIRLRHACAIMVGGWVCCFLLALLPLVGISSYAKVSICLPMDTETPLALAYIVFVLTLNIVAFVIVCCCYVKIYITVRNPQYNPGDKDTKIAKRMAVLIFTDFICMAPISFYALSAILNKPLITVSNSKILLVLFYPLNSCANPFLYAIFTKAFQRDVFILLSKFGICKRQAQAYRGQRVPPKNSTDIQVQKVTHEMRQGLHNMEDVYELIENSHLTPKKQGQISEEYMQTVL
Method in brief: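 Cell line HEK293 with TSHR; density 800/well. Exposure 30 min RT. Readout HTRF cAMP (cAMP-d2/anti-cAMP-cryptate), 1 h RT before reading.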

[13] = qHTS assay to identify small molecule agonists of the hypoxia (HIF-1) signaling pathway - cell viability counter screen (AID 1224844; calls by dose curve; also: nearly all actives have a fitted effect of over 50% in size)
Method in brief: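 Multiplexed with the HRE beta-lactamase assay, this viability read used CellTiter-Glo luminescence (30 min, RT) on HRE-bla ME-180 cells treated 17 hrs with compounds in 0.5% dialyzed FBS medium.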

[14] = qHTS assay to identify small molecule agonists of the hypoxia (HIF-1) signaling pathway (AID 1224846; active = well fitted activation curve with a large enough effect in the signal ratio in the repeat runs, not every such curve was filed as active; the % refers to the signal ratio)
Method in brief: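 Hypoxia-pathway activation was scored as increased beta-lactamase from an HRE-controlled reporter in ME-180 cells; plated at 2,000 cells per well with 0.5% dialyzed FBS, they were exposed 17 hrs to compounds and then given CCF4-AM.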

[15] = qHTS assay to identify small molecule agonists of H2AX - cell viability counter screen (AID 1224847; calls by dose curve; also: top concentration of the series differs between compounds; nearly all actives have a fitted effect of over 30% in size)
Method in brief: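 Cells plated first: CHO-K1, 1000 per well in 10% FBS medium, incubated overnight at 37C. Then 15-point compound titration added (final DMSO 0.76%) for 3 hr. Finally CellTiter-Glo added and luminescence read.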

[16] = qHTS assay to identify small molecule agonists of H2AX (AID 1224845; active = well fitted activation curve with a large enough effect in the signal ratio in the repeat runs, not every such curve was filed as active; the % refers to the signal ratio)
Method in brief: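 Wild-type CHO-K1 cells plated overnight, then exposed 3 hr at 37C to compounds at 15 concentrations (0.76% DMSO). Lysed, then HTRF anti-pH2AX(S139)-cryptate/anti-H2AX-d2 detection after 24 hr at room temperature; emissions 665 and 620 nm.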

[17] = qHTS assay to identify small molecule antagonists of the retinoid acid receptor (RAR) signaling pathway - cell viability counter screen (AID 1159551); also: nearly all actives have a fitted effect of over 35% in size
Method in brief: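 Seed C3RL4 cells; next day add compound, then retinol to 1 uM final; incubate 6 h at 37 C; add CellTiter-Glo; read luminescence after 30 min at RT.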

[18] = qHTS assay to identify small molecule antagonists of the estrogen related receptor signaling pathway with the pleiotropic PPARgamma coactivator (PGC) from Tox21 10K library (AID 1224841; call rule not given here; also: series mostly up to about 92 µM; actives are mostly falling curves and most rising ones were filed inactive; nearly all actives have a fitted effect of over 50% in size)
Method in brief: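 Each well held 2,000 PGC/ERR cells, pre-incubated six hours (37 C, 5% CO2). Test substances in DMSO were added by pin tool and left for 18 h at 37 C before luciferase detection by One-Glo.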

[19] = qHTS assay to identify small molecule agonists of the estrogen related receptor signaling pathway with the pleiotropic PPARgamma coactivator (PGC) from Tox21 10K library (AID 1224842); also: nearly all actives have a fitted effect of over 15% in size
Method in brief: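 PGC/ERR reporter cells (NTP line) were seeded 2,000 per well, rested 6 h at 37 C/5% CO2, then pin-dosed with compounds in DMSO for 18 h at 37 C; luciferase read by One-Glo luminescence after 30 min at room temperature.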

[20] = qHTS assay to identify small molecule antagonists of the estrogen related receptor (ERR) signaling pathway from Tox21 library (AID 1224848); also: nearly all actives have a fitted effect of over 50% in size
Method in brief: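 Screening used an ERR reporter line supplied by NTP, exposed for 18 h at 37 C to library compounds delivered in DMSO. Signal was luciferase luminescence developed with ONE-Glo at room temperature for 30 min.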
% is scaled to controls: 0 for no effect and ±100 for the full control effect.

O=S(=O)(O)c1ccc2c(N=Nc3ccc(S(=O)(=O)O)c4ccccc34)c(O)c(S(=O)(=O)O)cc2c1
inactive: activation [1] 0.333% [at 6.98 µM] | activity change, negative = cytotoxicity [2] 0.355% [at 6.97 µM] | activity, negative = inhibition [3] 111% [at 8.39 µM] | activation [4] -2.37% [at 8.36 µM] | viability change, negative = cytotoxic [5] -6.16% [at 8.39 µM] | activity change, negative = inhibition [6] -3.96% [at 10.5 µM] | viability change, negative = cytotoxic [7] -7.02% [at 8.39 µM] | activity change, negative = cytotoxicity [8] -18.2% [at 8.39 µM] | activity, negative = inhibition [9] -7.08% [at 8.39 µM] | activation [10] 0.066% [at 8.39 µM] | viability change, negative = cytotoxic [11] -10.3% [at 8.39 µM] | activation [12] 3.55% [at 8.39 µM] | activity change, negative = cytotoxicity [13] -2.23% [at 6.97 µM] | activation [14] -0.322% [at 7.01 µM] | activity change, negative = cytotoxicity [15] -5.59% [at 14 µM]

CC(CO)(CO)CO
inactive: Potency [1] | outcome [2] | Potency [4] | outcome [5] | Potency [6] | outcome [7] | outcome [8] | Potency [9] | Potency [10] | outcome [12] | outcome [13] | outcome [16] | outcome [14] | outcome [15]

COS(=O)(=O)O
inactive: Potency [1] | outcome [2] | outcome [3] | Potency [4] | outcome [5] | Potency [6] | outcome [7] | outcome [8] | Potency [9] | Potency [10] | outcome [11] | outcome [12] | outcome [13] | outcome [16] | outcome [14] | outcome [15]

CN(C)CCN(C)CCO
inactive: Potency [1] | outcome [2] | outcome [3] | Potency [4] | outcome [5] | Potency [6] | outcome [7] | outcome [8] | Potency [9] | Potency [10] | outcome [11] | outcome [12] | outcome [16] | outcome [14]

OCC1CCC(CO)CC1 (centres undefined)
inactive: Potency [1] | outcome [2] | outcome [3] | Potency [4] | outcome [5] | Potency [6] | outcome [7] | outcome [8] | Potency [9] | Potency [10] | outcome [11] | outcome [12] | outcome [13] | outcome [16] | outcome [14] | outcome [15]

CC(C)CCOC(=O)c1ccccc1
inactive: Potency [1] | outcome [2] | Potency [4] | outcome [5] | outcome [7] | outcome [8] | Potency [9] | Potency [10] | outcome [11] | outcome [12] | outcome [13] | outcome [16] | outcome [14] | outcome [15]
active: Potency [6] 71 µM

C=C(C)[C@@H]1CC=C(C)C(=O)C1
inactive: Potency [1] | outcome [2] | outcome [5] | Potency [6] | outcome [7] | outcome [8] | outcome [12] | outcome [13] | outcome [16] | outcome [14] | outcome [15]

CCC(=O)CC
inactive: outcome [2] | outcome [17] | outcome [3] | Potency [4] | outcome [5] | Potency [6] | outcome [7] | outcome [8] | Potency [9] | Potency [10] | outcome [11] | outcome [18] | outcome [19] | outcome [13] | outcome [16] | outcome [14] | outcome [15] | Potency [20]
